In all, about 360,000 compounds went through this assay and about 460 (0.13%) were called active. The sample as a whole holds a higher share of actives than the screen did. Unmarked numbers belong to inactive results.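 How the source made its calls: active means inhibition above the mean inhibition of all tested compounds plus 3 SD (cut at about 73% in these data); inactive means the rest.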
Each compound was assayed against Nuclear receptor subfamily 5 group A member 2 (Homo sapiens) (UniProt O00482) (assay: reduction of NR5A2-driven StAR reporter activity – cell-based, luminescence, HEK293T, StAR-luciferase reporter, primary screen (AID 602396;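 further: 0% = DMSO wells and 100% = reporter-only cells lacking LRH-1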)). Settings: LRH-1 transfected, 24 h, at 3.6 µM, stronger effect = higher value.
Nuclear receptor subfamily 5 group A member 2 (Homo sapiens), sequence (O00482 whole entry, looked up): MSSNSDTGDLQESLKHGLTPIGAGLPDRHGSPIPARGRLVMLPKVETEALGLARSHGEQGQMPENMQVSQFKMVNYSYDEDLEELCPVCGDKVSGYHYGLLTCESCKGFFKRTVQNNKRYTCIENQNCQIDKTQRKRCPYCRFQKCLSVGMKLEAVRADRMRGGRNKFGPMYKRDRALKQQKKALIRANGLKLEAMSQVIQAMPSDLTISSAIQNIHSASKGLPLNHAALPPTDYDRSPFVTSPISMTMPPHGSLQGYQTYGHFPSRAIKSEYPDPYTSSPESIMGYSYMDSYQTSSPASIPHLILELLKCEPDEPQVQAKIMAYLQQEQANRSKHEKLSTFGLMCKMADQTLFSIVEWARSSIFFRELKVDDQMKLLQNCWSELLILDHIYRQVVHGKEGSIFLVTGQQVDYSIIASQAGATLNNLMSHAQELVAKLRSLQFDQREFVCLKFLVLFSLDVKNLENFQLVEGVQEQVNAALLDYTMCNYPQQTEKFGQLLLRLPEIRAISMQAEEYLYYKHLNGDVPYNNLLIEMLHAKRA

SMILES	inhibition
C[C@H](NC(=O)C1CCN(S(=O)(=O)c2ccccc2)CC1)C(=O)NCc1ccccc1	-15.6%
C=CCc1cc(S(=O)(=O)c2ccc(O)c(CC=C)c2)ccc1O	11.4%
NC(N)=N/N=C/c1ccc(OCc2ccc(Cl)cc2Cl)cc1	-0.41%
Cc1cc(=O)cc(C)[nH]1	3.47%
CCOC(=O)CN(C(=O)COc1nc(-c2ccccc2)cc(C)c1C#N)c1ccc(F)cc1	21.9%
COc1ccc(N2C(=O)C(O)C2c2ccc(C)cc2)cc1 (stereo not given)	-10%
COc1ccccc1-n1nnnc1S(=O)(=O)Cc1ccc(Cl)cc1	47.7%
CC(C)=NN1C(=O)c2ccccc2NC1(C)C	-62.5%
O=C(NC1CCC(O)CC1)c1ccccc1OCc1ccc(F)cc1 (stereo not given)	21.9%
C=CCn1c(CNS(=O)(=O)c2ccc(Br)cc2)nnc1SC	-25.5%
CC(C)Nc1nc(NCCOc2ccccc2Cl)c2sccc2n1	18.8%
Nc1ccc(OCC(O)C[n+]2ccc(CCS(=O)(=O)[O-])cc2)cc1 (stereo not given)	-10.5%
Cc1cc(C)cc(NS(=O)(=O)c2ccc(Oc3ncc(C(F)(F)F)cc3Cl)cc2)c1	3.47%
COC(=O)c1ccc(CSc2ccc(S(=O)(=O)N3CCCCC3)cn2)cc1	0.83%
N#Cc1ccc(CN2CCN(CC(=O)Nc3ccccc3C(=O)NC3CC3)CC2)cc1	9.21%
CC[C@@H]1CC2=C(C(=O)OC(C)(C)O2)[C@@H](CC)O1	13.2%
NS(=O)(=O)c1ccc(NC(=O)/C=C/c2ccccc2Cl)cc1	-11.9%
CCN(CC(=O)NCc1cccs1)C(=O)c1ccc(OC)c(S(=O)(=O)N2CCOCC2)c1	-9.13%
O=C1CN(C(=O)COC(=O)c2cnc(Cl)c(Cl)c2)c2ccccc2N1	0.85%
COC(=O)Cc1cnc(NC(=O)CSc2nc(C(C)C)cc(=O)[nH]2)s1	7.32%
N=c1ccn(CC(=O)NC(N)=O)c2ccccc12	19.2%
CCS(=O)(=O)Nc1cc(C(=O)OC)ccc1C(=O)OC	7.66%
Cn1c(N)c(C(=O)COC(=O)COc2ccc(Cl)cc2)c(=O)n(C)c1=O	4.34%
CC(Nc1nc(C(F)(F)F)nc2ccccc12)c1cccs1 (stereo not given)	14.1%
Cc1cc(Nc2ccc(C)c(C)c2)n2ncnc2n1	18.7%

SMILES	inhibition
O=C(CC(O)(C(F)(F)F)C(F)(F)F)Nc1ccc(Cl)c(Cl)c1	100% (active)
CC(C)c1ccc(NC(=O)C2CCCN(S(=O)(=O)c3cccnc3)C2)cc1 (stereo not given)	-1.1%
O=[N+]([O-])c1ccc2c(c1)C(O)n1nc(-c3ccccc3)nc1S2 (stereo not given)	-9.43%
CC(=O)N1CCSc2ccc(S(=O)(=O)N3CCC(C)CC3)cc21	2.83%
COCCn1c(C)cc(C(=O)COC(=O)CNC(=O)c2ccco2)c1C	5.6%
COc1ccccc1-n1ccnc(SCC(=O)NC2CCCCC2)c1=O	1.62%
CCc1ccccc1N1CN(Cc2ccco2)CNC1=S	-20.8%
CCOC(=O)C(C)Oc1cccc2c(=O)n(CC(=O)NCCc3ccc(OC)c(OC)c3)ccc12 (stereo not given)	3.91%
Cc1c(Cl)cnc(NC(=O)COC(=O)C2CCCC2)c1Cl	1.2%
C=CCSC(CC)(CC)C(N)=O	16.1%
CCOC(=O)CSC1=N/C(=C/c2ccc(-n3cncn3)cc2)C(=O)N1C(C)=O	11.2%
COc1cccc(CNS(=O)(=O)c2cc3c(cc2C)n(C)c(=O)c(=O)n3C)c1	1.81%
COC(=O)[C@]1(C)N[C@H](CN(C)C(=O)c2ccc(C(C)(C)C)cc2)[C@@H]2C(=O)N(C)C(=O)[C@@H]21	-20.1%
COc1ccc2c(c1)c(=Cc1ccc(N(C)C)cc1)c1cc(-c3ccccc3)[n+](C)n12	91.5% (active)
CCCCn1c(N)c(N(CC)C(=O)c2ccccc2C(F)(F)F)c(=O)[nH]c1=O	-19.4%
O=C(O)CCC(=O)N(Cc1ccco1)c1nc(-c2ccccc2)cs1	-15.1%
Cc1ccn2c(=O)nc(SCC(=O)NCc3ccc4c(c3)OCO4)nc2c1	-9.89%
Cc1cc(NC(=O)CS(=O)(=O)c2cn(C)c3ccccc23)no1	-3.59%
COC1(C2=NCCN2)COc2ccccc2O1 (stereo not given)	15.1%
COc1ccc(C2CC(=O)Oc3ccc(C(C)(C)C)cc32)cc1 (stereo not given)	21.2%
COc1ccc(NS(=O)(=O)c2ccc(O)c(C(=O)OCC(=O)NC3CCCCC3)c2)cc1	0.7%
O=C(NCc1ccncc1)C1CCCN(S(=O)(=O)c2ccc(Br)cc2)C1 (stereo not given)	2.98%
Cc1ccc(CNC(=O)C2CCCN(S(C)(=O)=O)C2)cc1 (stereo not given)	14.4%
O=C(O)C(NS(=O)(=O)c1cccc2nsnc12)c1ccccc1 (stereo not given)	-4.31%
CCc1nc2c(OCc3ccc(F)c(F)c3)cccn2c1N(C)C(=O)c1ccco1	-12.9%
